# Screens: PubChem BioAssay, National Center for Advancing Translational Sciences (NCATS)
# This is a sample that favours compounds with a hit; in the whole collection about 2.8% have one here.
# POLK inh – DNA polymerase kappa (human) inhibition. hit rate 0.53% among 400,000. Q9UBT6. Potency, µM (titrated, usually from 107 µM), hits mostly inhibitors. AID 588579. purified Pol kappa, fluorescent DNA synthesis assay, 10 min
#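 Readout: fluorescence, taken kinetically at 0 and 10 min. Conditions: 10 nM Pol kappa, 15 min RT compound preincubation, 50 nM substrate final. Controls: enzyme-free buffer wells.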
# POLB inh – DNA polymerase beta (human) inhibition; Potency, µM (top dose mostly 114 µM), actives largely listed as inhibitors; P06746; hit rate 1.3% among 340,000; AID 485314; Pol beta primer extension/strand displacement, fluorescence kinetic
#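 Preincubation: enzyme (10 nM) with compound, 15 min, RT. Reaction: substrate added to 50 nM final. Reads: 0 and 10 min. Analysis: normalized, Hill fit.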
# PI5P4K alpha inh – blocks human PI5P4K alpha kinase activity; hit rate 1.2% among 330,000; PI5P4Kalpha enzyme, ADP-Glo luminescence, 60 min; stronger effect = lower value; P48426; max response, %; active = max response of -50% or lower; inconclusive = between -30% and -50%; inactive = -30% or higher; note: value at the top dose of about 77 µM
#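 Quantitative HTS of the MLSMR library against PI5P4Kalpha with substrate. ATP added last at 5 microM final; room temperature, 60 minutes. Remaining ATP depleted, ADP converted and read as luminescence.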
# WRN helicase inh – WRN helicase (human) inhibition. AID 651768. Potency, µM (titrated, usually from 114 µM), usual class: inhibitors. hit rate 0.46% among 360,000. Q14191. WRN helicase unwinding, fluorescent forked duplex, kinetic; note: nearly all actives have a fitted effect of over 55% in size
#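 WRN at 20 nM final was preincubated with compound for 15 min at room temperature; reaction started with 100 nM forked duplex oligonucleotide carrying fluorophore and quencher plus 2 mM ATP (final). Unwinding followed kinetically by red fluorescence (ex 525/em 598 nm).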
# Pol eta inh – blocks human DNA polymerase eta activity | recombinant Pol eta, fluorescent DNA replication assay | hit rate 1.2% among 390,000 | Potency, µM (highest dose often 114 µM), hits mostly inhibitors | Q9Y253
#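 Pol eta at 10 nM preincubated with compounds 15 min at room temperature; reaction started with fluorescent substrate (50 nM final) and read kinetically at 0 and 10 min.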
# Pol iota inh – DNA polymerase iota (human) inhibition. Potency, µM (top dose mostly 115 µM), most hits filed as inhibitors. Q9UNA4. hit rate 1% among 390,000. Pol iota fluorescent replication assay, 10 min
#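 Pol iota at 10 nM preincubated 15 min with compounds at room temperature; reaction started with fluorescent substrate, 50 nM final. Fluorescence read kinetically at 0 and 10 min; buffer-only wells as negative control.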
# Hits are given with their value; – = inactive; ? = inconclusive; · = no result shown; [ ] = remark or other dose. Unless noted, calls come from the whole dose curve; as a rule, active = well fitted curve in the direction sought with a large enough effect; inconclusive = small, poorly fitted or top-dose-only effect, or another doubt; inactive = no such curve, though single readings can be large; an effect the other way counts as inactive or inconclusive.
SMILES,POLK inh,POLB inh,PI5P4K alpha inh,WRN helicase inh,Pol eta inh,Pol iota inh
Cc1ccc2c(c1)c1nnc(SCC(=O)Nc3ccccc3C(F)(F)F)nc1n2CC(=O)O,–,–,–,–,–,–
CCN(CC)c1ccc(N=Cc2ccc([N+](=O)[O-])o2)cc1,?,?,–,?,?,16µM
O=c1c2ccccc2oc2cc(O)c(C3COCC(CO)C(O)C(O)C3O)c(O)c12 (stereo unspecified),2.5µM,·,·,·,·,·
COc1cccc(CNc2nc(Cl)nc3nc[nH]c23)c1,–,·,·,·,·,–
Cc1ccccc1N(C(=O)c1csnn1)C(C(=O)NC1CCCCC1)c1ccncc1 (stereo unspecified),–,–,–,–,–,–
CC(=O)OCCN(C)c1cc(SC(C)C)c2nonc2c1[N+](=O)[O-],–,–,–,–,–,–
CCCCNC(=O)CCC(=O)NNc1nc2ccccc2c2nc(C)nn12,–,–,–,–,–,–
C=CC(C)(C)c1c(O)c(CC=C(C)C)c(O)c2c(=O)c3ccc(O)c(O)c3oc12,–,·,–,–,–,–
O=C(NCc1ccco1)c1cc2c(s1)CSC2,11µM,14µM,·,18µM,20µM,?
COC(=O)CCC(=O)OC1(C)C(=O)C=C2C=C(C3CC3)N(CCCCO)C=C2C1=O (stereo unspecified),–,–,–,–,–,25.1µM
COc1ccc(-n2c(NC(=O)c3ccc(Br)o3)c(C#N)c3nc4ccccc4nc32)cc1,·,32µM,·,·,·,·
C=C1CCC(C)C(C)(CCC2=CCOC2=O)C/C=C\C=C/1C(=O)O (stereo unspecified),?,–,–,–,28µM,?
CN(C)CCCN(C(=O)/C=C/c1cccs1)c1nc2ccc(F)cc2s1,–,–,–,–,–,?
Cc1ccc(NC(=O)c2cc(N3C(=O)C=CC3=O)ccc2Cl)cc1C,–,–,-76,?,–,–
COc1ccc(C2=NN(C(=O)CSc3nc4ncc(Cl)cc4[nH]3)C(c3ccco3)C2)cc1 (stereo unspecified),89µM,–,–,–,–,45µM
COc1cccc(C(=O)NC2CC3CCCC(C2)N3CC(=O)Nc2ccccc2)c1 (stereo unspecified),–,40µM,–,?,?,?
Oc1ccc(Cl)cc1/C=N/c1nccs1,–,–,·,–,–,–
O=C(N/N=C/c1ccc([N+](=O)[O-])o1)c1sc2ccccc2c1Cl,50µM,?,-62,–,?,20µM
Cc1ccc(OCC(=O)Nc2cc(C(=O)O)cc(C(=O)O)c2)cc1C,–,–,-55,79µM,–,–
NC(=NCc1ccco1)NC(=O)c1ccc(Cl)cc1,–,–,–,–,–,–
O=C(O)c1ccccc1NC(c1ccccc1)c1ccc2cccnc2c1O (stereo unspecified),–,·,-57,14µM,?,–
O=C(N/N=C/c1ccc(Sc2ccccn2)o1)c1cc2ccccc2cc1O,28µM,18µM,-67,?,18µM,20µM
Cc1ccc(-c2cc(-c3ccc(C)o3)nc(N)c2C#N)cc1,–,–,-90,?,–,?
O=[N+]([O-])c1ccc(Nc2nc(Cl)nc(NCCO)n2)cc1,–,–,–,–,–,–
O=C(CSc1ncc(-c2ccccc2)nn1)NCc1ccco1,–,28µM,·,–[11.6 µM],–,?
SMILES,POLK inh,POLB inh,PI5P4K alpha inh,WRN helicase inh,Pol eta inh,Pol iota inh
CC(C)(C)n1ncc2c(=O)n(Cc3cccc(OC(F)(F)F)c3)cnc21,–,·,·,·,·,–
NS(=O)(=O)c1ccc(CCNC(=O)Cn2c(=O)c3cccn3c3ccc(F)cc32)cc1,–,45µM,·,·,–,–
CSc1nc(NCCN(C)C)c2sc3nc(-c4ccco4)c4c(c3c2n1)CCC4,–,·,–,–,?,?
CCNc1ccc(Br)cc(C(=O)/C=C/c2ccc3c(c2)OCO3)c1=O,?,20µM,?,?,11µM,4µM
O=C(C[n+]1cc(Br)cc(Br)c1)c1ccc2c(c1)CCCC2,–,·,·,·,·,–
Nc1nc(Cl)nc2c1ncn2[C@@H]1O[C@H](COP(=O)(O)OP(=O)(O)OP(=O)(O)O)[C@H](O)[C@H]1O,·,–,·,·,–,–
